# Source: PubChem BioAssay (EPA / NIEHS)
# Inconclusive results are not listed. A structure can be active in one record and inactive in another. Calls of active or inactive are those of the source. The calls were made as follows, unless noted: active = hit-call score of the fitted dose curve at least 0.9, where 1 is the maximum; inactive = score below 0.9.
# Tests used:
# [1] = ATG_TCF_b_cat_CIS: Attagene CIS-FACTORIAL HepG2 Assay for human T-Cell-Factor with beta-catenin (TCF/b-cat) (AID 2282965); settings: HepG2 TCF/beta-catenin cis-reporter transcription, actives raise or lower the signal
# In short: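 HepG2 cells transiently transfected with cis-promoter-driven multiplexed reporter units; reporter mRNA measured 24 h after dosing by RT-PCR, FAM labelling, HpaI digestion and capillary electrophoresis. Bidirectional fitting relative to DMSO baseline.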
# [2] = ATG_TAL_CIS: Attagene CIS-FACTORIAL HepG2 Assay for human TAL Basal Promoter (AID 2282966); settings: HepG2 Attagene cis-factorial TAL promoter reporter; actives raise or lower the signal;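 also: background control endpoint measuring basal TAL promoter reporter mRNA not a specific factor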
# In short: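 Readout: reporter mRNA, fluorescence by CE. System: HepG2, transient multi-reporter transfection, endogenous TF activity. Exposure: 24 h. Analysis: bidirectional, DMSO-normalized; background control.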
# [3] = ATG_TGFb_CIS: Attagene CIS-FACTORIAL HepG2 Assay for human Transforming Growth Factor (TGF) (AID 2282967); settings: HepG2 Attagene CIS TGFb reporter, mRNA transcription; actives raise or lower the signal
# In short: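 Transcript-level reporter readout: HepG2 transfectants, 24 h exposure, RNA to cDNA, reporter-specific PCR, fluorescent primer extension, capillary sizing against ROX standards. Gain- or loss-of-signal relative to DMSO.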
# [4] = ATG_VDRE_CIS: Attagene CIS-FACTORIAL HepG2 Assay for human Vitamin D Receptor Element (VDRE) (AID 2282968); settings: HepG2 VDRE cis-reporter transcription, actives raise or lower the signal
# In short: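 Transiently transfected HepG2 cells carrying cis-regulated reporter transcription units were exposed for 24 h. Reporter mRNA was measured by RT-PCR with fluorescent labelling and capillary electrophoresis, and fitted in both directions against DMSO.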
# [5] = target: Nuclear receptor subfamily 1 group I member 3 (Homo sapiens) (UniProt Q14994); experiment: ATG_CAR_TRANS: Attagene TRANS-FACTORIAL HepG2 Assay for human Constitutive Androstane Receptor (CAR) (AID 2282969; active = hit-call score of the fitted dose curve at least 0.9, where 1 is the maximum;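 also: activators raise reporter mRNA above DMSO so AC50 marks induction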); settings: HepG2 Attagene TRANS-FACTORIAL CAR reporter
# In short: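 HepG2 cells transiently transfected with GAL4-UAS reporter units; TRANS format reads activity of exogenous chimeric NR-Gal4 protein. After 24 h dosing, reporter mRNA quantified by RT-PCR, 6-FAM labelling and capillary electrophoresis; gain of signal fitted against DMSO.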
# [6] = target: Estrogen receptor (Homo sapiens) (UniProt P03372); experiment: ATG_ERa_TRANS: Attagene TRANS-FACTORIAL HepG2 Assay for human Estrogen Receptor alpha (ERa) (AID 2282970; active = hit-call score of the fitted dose curve at least 0.9, where 1 is the maximum); settings: HepG2 Attagene TRANS ERa GAL4 reporter, mRNA
# In short: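 Transactivation via ERa-Gal4 chimera in HepG2; 24 hour incubation; reporter mRNA detected by fluorescence RT-PCR and capillary electrophoresis.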
# [7] = target: X-box-binding protein 1 (Homo sapiens) (UniProt P17861); experiment: ATG_Xbp1_CIS: Attagene CIS-FACTORIAL HepG2 Assay for human X-box Binding Protein 1 (XBP1) (AID 2282972); settings: HepG2 XBP1 cis-element reporter, Attagene multiplex; actives raise or lower the signal
# In short: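 HepG2 cells transiently transfected with multiple cis-element reporter units report endogenous TF activity; 24 h exposure, then reporter mRNA measured by RT-PCR, 6-FAM labelling, HpaI digestion and capillary electrophoresis. Bidirectional fitting versus DMSO.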
# [8] = ATG_M_19_TRANS: Attagene TRANS-FACTORIAL HepG2 Assay for M19 Transcription Factor (Internal Marker) (AID 2282974; active = hit-call score of the fitted dose curve at least 0.9, where 1 is the maximum); settings: HepG2 Attagene TRANS-FACTORIAL M19 internal marker reporter
# In short: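 Fluorescence of 6-FAM-labelled reporter cDNA fragments, separated by capillary electrophoresis, served as the readout. These derived from HepG2 cells carrying transfected GAL4-UAS reporter units after 24 h dosing, with DMSO as negative control.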
# [9] = ATG_GAL4_TRANS: Attagene TRANS-FACTORIAL HepG2 Assay for GAL4 (Internal Marker) (AID 2282976; active = hit-call score of the fitted dose curve at least 0.9, where 1 is the maximum); settings: HepG2 Attagene TRANS GAL4 internal marker reporter
# In short: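 Fluorescence from capillary electrophoresis of labelled RT-PCR products quantifies reporter mRNA induction after 24 h dosing of HepG2 cells carrying transfected GAL4-UAS reporter transcription units. Vehicle DMSO serves as baseline.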
# [10] = target: Steroid hormone receptor ERR1 (Homo sapiens) (UniProt P11474); experiment: ATG_ERRa_TRANS: Attagene TRANS-FACTORIAL HepG2 Assay for human Estrogen-Related Receptor alpha (ERRa) (AID 2282971; active = hit-call score of the fitted dose curve at least 0.9, where 1 is the maximum); settings: HepG2 Attagene TRANS reporter, ERRa transactivation
# In short: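 HepG2 cells were transiently transfected with multiple GAL4-UAS reporter units, then dosed with compound for 24 h. Total RNA was reverse-transcribed, reporter cDNA PCR-amplified and fluorescently labelled, and fragments resolved by capillary electrophoresis; induction was compared with DMSO.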
# Steroid hormone receptor ERR1 (Homo sapiens), sequence (P11474 whole entry, looked up, the tested form may be a part): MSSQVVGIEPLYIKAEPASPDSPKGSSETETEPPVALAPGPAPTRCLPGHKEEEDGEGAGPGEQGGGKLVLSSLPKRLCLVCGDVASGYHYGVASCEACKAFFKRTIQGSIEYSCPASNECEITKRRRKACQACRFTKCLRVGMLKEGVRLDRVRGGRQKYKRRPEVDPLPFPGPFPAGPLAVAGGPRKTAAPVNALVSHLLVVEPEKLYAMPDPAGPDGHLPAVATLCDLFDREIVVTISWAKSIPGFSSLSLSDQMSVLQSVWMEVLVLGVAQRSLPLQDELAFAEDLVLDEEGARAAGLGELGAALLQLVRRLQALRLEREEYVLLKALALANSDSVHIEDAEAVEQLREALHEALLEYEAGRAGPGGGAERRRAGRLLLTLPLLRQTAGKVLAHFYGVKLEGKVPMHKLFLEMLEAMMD
# Nuclear receptor subfamily 1 group I member 3 (Homo sapiens), sequence (Q14994 whole entry, looked up, the tested form may be a part): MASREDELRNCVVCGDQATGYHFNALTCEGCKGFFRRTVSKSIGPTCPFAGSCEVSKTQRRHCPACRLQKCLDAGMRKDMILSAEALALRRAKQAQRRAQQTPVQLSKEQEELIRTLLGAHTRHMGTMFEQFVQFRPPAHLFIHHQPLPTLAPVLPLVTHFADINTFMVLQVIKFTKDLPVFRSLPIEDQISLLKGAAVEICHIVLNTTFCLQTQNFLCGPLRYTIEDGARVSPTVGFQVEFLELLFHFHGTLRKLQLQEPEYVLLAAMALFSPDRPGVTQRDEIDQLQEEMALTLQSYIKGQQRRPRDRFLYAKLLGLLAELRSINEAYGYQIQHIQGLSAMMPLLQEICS
# Estrogen receptor (Homo sapiens), sequence (P03372 whole entry, looked up, the tested form may be a part): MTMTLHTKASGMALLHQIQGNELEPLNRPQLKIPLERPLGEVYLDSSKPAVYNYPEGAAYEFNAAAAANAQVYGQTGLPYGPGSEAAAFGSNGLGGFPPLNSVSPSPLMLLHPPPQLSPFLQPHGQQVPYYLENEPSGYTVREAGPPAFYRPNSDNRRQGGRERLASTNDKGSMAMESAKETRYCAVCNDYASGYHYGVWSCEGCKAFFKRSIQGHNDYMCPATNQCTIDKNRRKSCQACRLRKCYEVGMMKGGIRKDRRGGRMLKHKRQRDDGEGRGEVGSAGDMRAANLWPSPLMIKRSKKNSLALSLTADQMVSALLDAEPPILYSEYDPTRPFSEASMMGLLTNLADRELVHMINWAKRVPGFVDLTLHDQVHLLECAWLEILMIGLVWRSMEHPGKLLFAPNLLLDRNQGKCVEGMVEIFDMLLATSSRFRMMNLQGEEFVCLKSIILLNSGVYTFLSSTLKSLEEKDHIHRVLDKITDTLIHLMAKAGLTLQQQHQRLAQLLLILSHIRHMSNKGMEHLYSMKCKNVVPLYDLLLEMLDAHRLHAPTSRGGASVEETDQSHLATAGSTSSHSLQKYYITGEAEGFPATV
# X-box-binding protein 1 (Homo sapiens), sequence (P17861 whole entry, looked up): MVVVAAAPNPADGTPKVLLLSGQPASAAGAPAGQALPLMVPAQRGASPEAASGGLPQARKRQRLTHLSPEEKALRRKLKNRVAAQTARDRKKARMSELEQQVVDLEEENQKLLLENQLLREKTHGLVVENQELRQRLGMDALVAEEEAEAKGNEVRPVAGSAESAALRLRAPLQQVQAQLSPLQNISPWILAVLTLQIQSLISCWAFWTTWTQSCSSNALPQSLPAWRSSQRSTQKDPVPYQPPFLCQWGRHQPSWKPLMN
SMILES,outcome [1],outcome [2],outcome [3],outcome [4],outcome [5],outcome [6],outcome [7],outcome [8],outcome [9],outcome [10],AC50 [6],AC50 [1],AC50 [2],AC50 [4],AC50 [7]
CO[Si](OC)(c1ccccc1)c1ccccc1,inactive,inactive,inactive,inactive,inactive,inactive,inactive,inactive,inactive,–,–,–,–,–,–
C=CC(F)(F)C(F)(F)C(F)(F)C(F)(F)C(F)(F)C(F)(F)C(F)(F)C(F)(F)C=C,inactive,inactive,inactive,inactive,inactive,–,inactive,inactive,–,inactive,–,–,–,–,–
CS(C)(=O)=O,inactive,inactive,inactive,inactive,inactive,–,inactive,–,–,inactive,–,–,–,–,–
COC(=O)CCC(F)(F)C(F)(F)C(F)(F)C(F)(F)F,inactive,inactive,inactive,inactive,inactive,–,inactive,inactive,inactive,–,5.85 µM (active),–,–,–,–
N=C(N)C(F)(F)C(F)(F)C(F)(F)C(F)(F)C(F)(F)C(F)(F)C(F)(F)F,inactive,inactive,inactive,inactive,inactive,–,inactive,inactive,–,–,40.6 µM (active),–,–,–,–
FC(F)(F)C(F)(F)CNCC(F)(F)C(F)(F)F,inactive,inactive,inactive,inactive,inactive,inactive,inactive,inactive,inactive,–,–,–,–,–,–
CCCCCCS,–,inactive,inactive,inactive,inactive,inactive,inactive,–,inactive,–,–,68.8 µM (active),–,–,–
FC(F)(I)C(F)(F)C(F)(F)C(F)(F)I,inactive,inactive,inactive,inactive,inactive,–,inactive,inactive,inactive,–,0.299 µM (active),–,–,–,–
CC(Cc1ccc(O)c(O)c1)C(C)Cc1ccc(O)c(O)c1 (stereo unspecified),–,–,inactive,–,inactive,–,–,inactive,inactive,–,9.13 µM (active),18.7 µM (active),6.72 µM (active),5.93 µM (active),14.4 µM (active)
CCCCC(CC)COP(=O)(O)OCC(CC)CCCC (stereo unspecified),–,inactive,inactive,–,inactive,inactive,inactive,inactive,–,–,–,42.7 µM (active),–,27.6 µM (active),–
OCC(F)(F)C(F)(F)C(F)(F)C(F)(F)C(F)(F)C(F)F,inactive,inactive,inactive,inactive,inactive,–,inactive,inactive,inactive,–,5.4 µM (active),–,–,–,–
OCC(F)(F)C(F)(F)C(F)(F)C(F)(F)C(F)(F)C(F)(F)F,inactive,–,inactive,inactive,inactive,inactive,inactive,inactive,inactive,–,–,–,239 µM (active),–,–
FC(F)(Br)C(F)(F)C(F)(F)C(F)(F)C(F)(F)C(F)(F)Br,inactive,inactive,inactive,inactive,inactive,–,inactive,–,inactive,–,7.26 µM (active),–,–,–,–
CC(C)(C)c1ccc(OC2CCCCC2O)cc1 (stereo unspecified),inactive,inactive,inactive,–,inactive,inactive,inactive,inactive,inactive,–,–,–,–,26.8 µM (active),–
c1ccc(-c2ccccc2-c2ccccc2)cc1,inactive,inactive,inactive,inactive,inactive,–,inactive,inactive,–,–,2.75 µM (active),–,–,–,–
CC(C)(C)C(=O)CC(=O)C(F)(F)C(F)(F)C(F)(F)F,inactive,inactive,inactive,inactive,inactive,–,inactive,inactive,–,inactive,–,–,–,–,–
Nc1ccc([N+](=O)[O-])cc1O,inactive,inactive,inactive,inactive,inactive,inactive,inactive,inactive,inactive,–,–,–,–,–,–
FC(F)(F)C(F)(F)C(F)(F)CI,inactive,inactive,inactive,inactive,inactive,–,inactive,inactive,–,inactive,–,–,–,–,–
CCCCCCCOC(=O)c1ccccc1C(=O)OCCCCCCC,inactive,inactive,inactive,inactive,inactive,–,inactive,–,–,inactive,–,–,–,–,–
C=C(C)C(=O)OCCC(F)(F)C(F)(F)C(F)(F)C(F)(F)C(F)(C(F)(F)F)C(F)(F)F,inactive,inactive,inactive,inactive,inactive,–,inactive,inactive,–,–,7.49 µM (active),–,–,–,–
O=C(C=Cc1ccccc1)OCC=Cc1ccccc1,inactive,inactive,inactive,inactive,inactive,–,inactive,inactive,inactive,–,18 µM (active),–,–,–,–
O=C(O)C(F)(OC(F)(F)C(F)(OC(F)(F)C(F)(OC(F)(F)C(F)(F)C(F)(F)F)C(F)(F)F)C(F)(F)F)C(F)(F)F (stereo unspecified),inactive,inactive,inactive,inactive,inactive,inactive,inactive,inactive,–,–,–,–,–,–,–
O=C(Cl)C(F)(F)C(F)(F)C(F)(F)C(F)(F)C(F)(F)C(F)(F)C(F)(F)C(F)(F)F,–,inactive,inactive,–,inactive,–,–,–,–,inactive,–,33.4 µM (active),–,52.2 µM (active),41.9 µM (active)
CCc1c(Br)c(Br)c(Br)c(Br)c1Br,inactive,inactive,inactive,inactive,inactive,–,inactive,–,–,inactive,–,–,–,–,–
C=CC(=O)OCC(F)(F)C(F)(F)C(F)(F)C(F)(F)COC(=O)C=C,–,inactive,inactive,–,inactive,–,–,inactive,inactive,–,38.3 µM (active),44.9 µM (active),–,50 µM (active),36.4 µM (active)
C=CC(=O)OCC(F)(F)C(F)(F)C(F)(F)C(F)(F)C(F)(F)C(F)(F)C(F)(F)F,inactive,inactive,inactive,inactive,inactive,–,inactive,inactive,inactive,–,15.6 µM (active),–,–,–,–
O=C(O)C(F)(OC(F)(F)C(F)(OC(F)(F)C(F)(F)C(F)(F)F)C(F)(F)F)C(F)(F)F (stereo unspecified),inactive,inactive,inactive,inactive,–,inactive,inactive,inactive,inactive,inactive,18.4 µM (active),–,–,–,–
Cc1ccc(S(=O)(=O)OCC(F)(F)C(F)(F)C(F)(F)C(F)(F)C(F)(F)C(F)F)cc1,inactive,inactive,inactive,inactive,inactive,–,inactive,–,inactive,–,–,–,–,–,–
OCC(F)(F)C(F)(F)C(F)(F)F,inactive,inactive,inactive,inactive,inactive,–,inactive,inactive,inactive,inactive,–,–,–,–,–
O=C(O)C(F)(F)C(F)(F)F,inactive,inactive,inactive,inactive,inactive,–,inactive,inactive,inactive,inactive,–,–,–,–,–
